PubChem BioAssay AID1159580 (chemical genetic matrix, 2015)
Screen size: about 5,500 compounds; about 2,000 (36%) were called active. Not shown: some 18% with an inconclusive outcome. No stated cut-off is given here; in the data, active means normalized growth mostly below about 0.91 (no sharp cut-off); inconclusive means no clear call, values can overlap the other calls; inactive means mostly above about 0.92. The list shows a part of the results.

Test: chemical genetic growth profiling, strain panel (AID 1159580);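 further: tested at 20 µM; growth read once vehicle control cultures reached saturation at 30 °C; 1 = growth at the plate median or of vehicle wells; lower values mean less growth of the strain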
Details: S. cerevisiae deletion strains, growth OD

Measured: normalized growth

O=c1ccc2c(O)c3ccoc3cc2o1
inactive: locus YAL021C, strain ccr4, active compounds read low 0.992 | locus YAL026C, strain drs2, active compounds read low 0.974 | locus YAL030W, strain snc1, active compounds read low 0.989 | locus YBL061C, strain skt5, active compounds read low 0.982 | locus YBR009C, strain hhf1, active compounds read low 0.977 | locus YBR023C, strain chs3, active compounds read low 0.987 | locus YBR171W, strain sec66, active compounds read low 0.983 | locus YBR231C, strain swc5, active compounds read low 0.989 | locus YBR279W, strain paf1, active compounds read low 0.984 | locus YCL011C, strain gbp2, active compounds read low 0.989 | locus YCL016C, strain dcc1, active compounds read low 0.986 | locus YCL069W, strain vba3, active compounds read low 0.98 | locus YCR088W, strain abp1, active compounds read low 0.967 | locus YDL005C, strain med2, active compounds read low 0.986 | locus YDL040C, strain nat1, active compounds read low 0.99 | locus YDR001C, strain nth1, active compounds read low 0.977 | locus YDR069C, strain doa4, active compounds read low 0.986 | locus YDR137W, strain rgp1, active compounds read low 1.01 | locus YDR159W, strain sac3, active compounds read low 0.997 | locus YDR195W, strain ref2 0.957 | locus YDR297W, strain sur2, active compounds read low 0.987 | locus YDR334W, strain swr1, active compounds read low 0.947 | locus YDR335W, strain msn5, active compounds read low 0.994 | locus YDR392W, strain spt3, active compounds read low 0.98 | locus YEL003W, strain gim4, active compounds read low 0.984 | locus YEL037C, strain rad23, active compounds read low 0.984 | locus YEL061C, strain CIN8 (second series), active compounds read low 0.965 | locus YER015W, strain faa2, active compounds read low 0.993 | locus YER016W, strain bim1, active compounds read low 0.994 | locus YER111C, strain swi4, active compounds read low 0.995 | locus YER155C, strain BEM2 (second series), active compounds read low 0.997 | locus YFR010W, strain ubp6, active compounds read low 0.968 | locus YGL167C, strain pmr1, active compounds read low 0.986 | locus YGL173C, strain kem1, active compounds read low 0.992 | locus YGL227W, strain vid30, active compounds read low 0.981 | locus YGL240W, strain doc1, active compounds read low 0.99 | locus YGL253W, strain hxk2, active compounds read low 0.997 | locus YHR013C, strain ard1, active compounds read low 0.956 | locus YHR027C, strain rpn1, active compounds read low 0.998 | locus YHR030C, strain SLT2, active compounds read low 0.997 | locus YHR079C, strain IRE1, active compounds read low 0.985 | locus YHR142W, strain chs7, active compounds read low 0.975 | locus YJL092W, strain hpr5, active compounds read low 0.983 | locus YJL095W, strain BCK1 (second series), active compounds read low 0.972 | locus YJL095W, strain BCK1, active compounds read low 0.991 | locus YJL115W, strain asf1, active compounds read low 0.965 | locus YJL129C, strain trk1, active compounds read low 0.978 | locus YJL154C, strain vps35, active compounds read low 0.966 | locus YJL164C, strain tpk1, active compounds read low 0.992 | locus YJL166W, strain qcr8, active compounds read low 0.963 | locus YJL187C, strain SWE1, active compounds read low 0.988 | locus YJR066W, strain TOR1, active compounds read low 0.935 | locus YKL160W, strain elf1, active compounds read low 0.993 | locus YKR026C, strain gcn3, active compounds read low 0.986 | locus YKR091W, strain srl3, active compounds read low 0.984 | locus YLL001W, strain dnm1, active compounds read low 0.982 | locus YLL026W, active compounds read low 0.993 | locus YLL041C, strain sdh2, active compounds read low 0.981 | locus YLR027C, strain aat2, active compounds read low 0.976 | locus YLR113W, strain HOG1, active compounds read low 1 | locus YLR221C, strain rsa3, active compounds read low 0.984 | locus YLR258W, strain gsy2, active compounds read low 0.987 | locus YLR262C, strain YPT6 (second series), active compounds read low 1.01 | locus YLR320W, strain mms22, active compounds read low 1.01 | locus YLR342W, strain FKS1, active compounds read low 0.984 | locus YLR357W, strain rsc2, active compounds read low 0.975 | locus YLR370C, strain arc18, active compounds read low 0.984 | locus YLR384C, strain iki3, active compounds read low 0.992 | locus YML120C, strain ndi1, active compounds read low 0.97 | locus YMR058W, strain fet3, active compounds read low 0.98 | locus YMR125W, strain sto1, active compounds read low 0.983 | locus YMR129W, active compounds read low 0.976 | locus YMR205C, strain PFK2, active compounds read low 0.975 | locus YMR231W, strain pep5, active compounds read low 0.981 | locus YNL071W, strain lat1, active compounds read low 0.979 | locus YNL183C, strain NPR1, active compounds read low 0.944 | locus YNL209W, strain ssb2, active compounds read low 0.975 | locus YNL248C, strain rpa49, active compounds read low 0.941 | locus YNL322C, strain KRE1 (second series), active compounds read low 0.984 | locus YNR049C, strain mso1, active compounds read low 0.996 | locus YOR001W, strain rrp6, active compounds read low 0.975 | locus YOR070C, strain gyp1, active compounds read low 0.992 | locus YOR080W, strain dia2, active compounds read low 0.987 | locus YOR083W, strain WHI5, active compounds read low 0.989 | locus YOR106W, strain vam3, active compounds read low 0.977 | locus YOR231W, strain MKK1, active compounds read low 0.996 | locus YOR265W, strain rbl2, active compounds read low 0.973 | locus YOR270C, strain vph1, active compounds read low 0.904 | locus YOR290C, strain snf2, active compounds read low 0.991 | locus YPL051W, strain arl3, active compounds read low 1.01 | locus YPL078C, strain atp4, active compounds read low 0.974 | locus YPL106C, strain sse1, active compounds read low 0.978 | locus YPL240C, strain hsp82, active compounds read low 0.983 | locus YPL256C, strain CLN2, active compounds read low 0.978
